Test results from PMC5540273 (PLoS ONE, 2017).

Tests used:
Settings in all cases: concentration: 1 μM,replicates: in singlicate; n = 1
[1] = tested on: T1, ERK1
T1 construct: gene MAPK3

[2] = tested on: T2, ERK2
T2 construct: gene MAPK1

[3] = tested on: T3, ERK3
T3 construct: gene MAPK6

[4] = tested on: T4, ERK4
T4 construct: gene MAPK4

[5] = tested on: T5, ERK5
T5 construct: gene MAPK7

[6] = tested on: T6, ERK8
T6 construct: gene MAPK15

[7] = tested on: ERN1
[8] = tested on: T7, FAK
T7 construct: gene PTK2

[9] = tested on: FER
[10] = tested on: FES
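Also: KINOMEscan kinase panel screen.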

Row | SMILES | %Inh [1] | %Inh [2] | %Inh [3] | %Inh [4] | %Inh [5] | %Inh [6] | %Inh [7] | %Inh [8] | %Inh [9] | %Inh [10]
1 | O=C(Nc1n[nH]c2cc(-c3ccco3)ccc12)C1CC1 [SB-737447] | 0% | 0% | 0% | 3% | 0% | 72% | 9% | 3% | 0% | 1%
2 | COc1cc2ncn(-c3cc(OCC4CCCCC4)c(C(N)=O)s3)c2cc1OC [GSK204559] | 6% | 2% | 18% | 4% | 0% | 2% | 8% | 0% | 23% | 8%
3 | CCOC(=O)N1CCC(n2cnc(-c3ccc(F)cc3)c2-c2ccnc(N)n2)CC1 [SB-219952] | 0% | 0% | 0% | 8% | 0% | 0% | 19% | 0% | 20% | 0%
4 | Cc1ccc(Nc2ccnc(Nc3ccc4c(c3)CS(=O)(=O)C4)n2)cc1O.Cl [GW579362] | 0% | 0% | 51% | 48% | 0% | 18% | 42% | 65% | 52% | 2%
5 | O=C(Nc1cccc(Oc2ccc3nccn3n2)c1)Nc1cccc(C(F)(F)F)c1 | 0% | 0% | 0% | 1% | 2% | 18% | 6% | 2% | 0% | 2%
6 | O=C(NOCC1CC1)c1cc(Br)c(F)c(F)c1Nc1ccc(I)cc1Cl | 0% | 0% | 0% | 0% | 0% | 8% | 0% | 0% | 11% | 0%
7 | CC(=O)Nc1ccc(-c2cc3ncnc(SCC(=O)O)c3s2)cc1 | 0% | 9% | 0% | 0% | 0% | 27% | 10% | 1% | 0% | 14%
